Screening results from PubChem BioAssay.
GLP-1R inv ag: GLP-1 receptor (human) inverse agonism; 410,000 tested, 1.6% active; Potency, µM (top dose mostly 38.3 µM), without a hit: at the top dose activity change, negative = inhibition, hits mostly inhibitors; AID 624417; HEK293 GLP-1R CRE-luciferase, luminescence, 24 h; GLP-1R form is constitutively active; further: on the % scale 0 is the no-effect control and ±100 the full control effect; nearly all actives have a fitted effect of over 55% in size
Target sequence (P43220 whole entry, looked up): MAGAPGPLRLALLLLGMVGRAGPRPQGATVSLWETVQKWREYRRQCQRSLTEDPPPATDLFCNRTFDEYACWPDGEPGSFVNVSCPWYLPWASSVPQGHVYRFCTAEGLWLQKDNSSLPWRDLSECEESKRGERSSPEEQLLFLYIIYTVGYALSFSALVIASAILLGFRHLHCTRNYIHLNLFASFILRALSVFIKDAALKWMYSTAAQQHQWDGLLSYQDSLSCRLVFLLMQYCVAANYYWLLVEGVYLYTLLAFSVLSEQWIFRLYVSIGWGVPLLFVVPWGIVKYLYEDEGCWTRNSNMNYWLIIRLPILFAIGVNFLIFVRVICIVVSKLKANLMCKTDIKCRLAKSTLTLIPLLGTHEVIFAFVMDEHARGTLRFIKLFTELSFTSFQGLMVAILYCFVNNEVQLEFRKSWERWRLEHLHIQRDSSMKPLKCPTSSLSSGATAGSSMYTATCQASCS
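Inverse agonists were sought by their lowering of basal cAMP reporter luciferase output in HEK293 cells stably carrying constitutively active human GLP-1R, after 24 h compound treatment.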
GLP1R ag: activates the human GLP-1 receptor; Potency, µM (highest dose often 45.6 µM), for inactives: at the top dose activation, hits mostly activators; P43220; AID 624172; HEK293 GLP-1R CRE-luciferase, luminescence, 4-6 h; cells express a hypersensitive GLP-1R form; 380,000 tested, 0.007% active; further: % of control where 0% means no effect
GLP1R cytotox: cytotoxicity in counter-screen for GLP-1R inverse agonists; AID 624418; HEK293 cAMP-luciferase reporter cells, luminescence, 24 h; Potency, µM (titrated, usually from 38.3 µM), without a hit: at the highest dose activity change, negative = inhibition, actives largely listed as inhibitors; 410,000 tested, 0.13% active;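 further: loss of luciferase light is scored as toxicity; on the % scale 0 is the no-effect control and ±100 the full control effect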
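Here, cytotoxicity is scored as loss of luminescence. The MLSMR collection was tested on cells seeded in medium containing 10% Nu serum, with a 24 hr compound exposure preceded by 12 hours of culture.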
* hit, by the source's call; ? = inconclusive; . = no result given. Only some compounds are listed: those with a hit (about 1.7% of all), similar ones and a draw of the others. The call rests on the fitted dose curve; in most records, active means well fitted curve in the direction sought with a large enough effect; inconclusive means small, poorly fitted or top-dose-only effect, or another doubt; inactive means no such curve, though single readings can be large; an effect the other way counts as inactive or inconclusive. Potency means the concentration at half of the fitted maximal effect.

SMILES	GLP-1R inv ag	GLP1R ag	GLP1R cytotox
O=C(COCc1cc(-c2cccs2)on1)NCc1ccccc1Cl	?	.	4%
COc1cccc(OC)c1C(=O)Nc1ccc2c(c1)N(S(=O)(=O)c1cccs1)CCC2	-39%	9%	0%
Cc1cc(C)c2c(n1)sc1c(=O)n(-c3cc(Cl)ccc3C)nnc12	30%	.	3%
CCCCC1C2=C(CC(C)(C)CC2=O)OC2=C1C(=O)CC(C)(C)C2	8.9µM*	4%	-7%
COC(=O)c1ccc(Cn2c(SCC(=O)Nc3ccc(F)cc3)nc3ccccc32)cc1	7%	.	15%
Cc1csc2nc(COC(=O)CNC(=O)c3ccccc3)cc(=O)n12	16%	.	-2%
CC(C)N(Cc1nc(-c2ccccc2)no1)C(=O)C(Cl)(Cl)Cl	11µM*	11%	5%
O=C(NCC12CC3CC(CC(C3)C1)C2)c1nn2c(c1Cl)NC(c1ccco1)CC2C(F)(F)F (stereo not given)	4µM*	-9%	-1%
CC1CCCC(C)N1C(=O)COC(=O)c1ccc(F)c(S(=O)(=O)N2CCOCC2)c1 (stereo not given)	13%	-18%	5%
CN(C)c1ccc(CNC(=O)C2Cc3c(-c4ccccc4Oc4ccccc4)ccnc3O2)cc1 (stereo not given)	?	-2%	4%
Cc1ccc(Cc2nc3ccccc3nc2SCC(=O)N2CCCCC2C)cc1 (stereo not given)	10µM*	-5%	-7%
C#CCNC(=O)C[C@@H]1C[C@@]2(C(=O)OC)CC(C)(C)CC=C2N(Cc2cccc3ccccc23)C1=O	?	.	-1%
CN1C2CCC1CC(N(CCc1ccccc1)C(=O)c1ccc(Cl)cc1)C2 (stereo not given)	10µM*	-4%	-1%
COc1ccc(C2=Nn3c(nnc3-c3cccnc3)SC2)cc1OC	0%	2µM*	8%
Cc1cccc(S(=O)Cc2ccc(C(=O)NC3CCCCCC3)o2)c1 (stereo not given)	-5%	.	-20%
CCCNC(=O)c1onc(CSc2ccc(Cl)cc2)c1C(=O)NCCC(C)C	10µM*	9%	0%
Cc1cccc(NC(=O)CC(=O)Nc2cccc(C)c2)c1	?	6%	0%
CC(=O)c1ccc(-c2cccc(-c3cc(=O)oc4ccc(C(C)(C)C)cc34)c2)cc1	5%	20%	3%
CNc1nc(SCc2ccc(C)cc2)nc2c1CCCC2	?	1%	-20%
CC1=CC(C)(C)NC(=S)N1c1ccc(C)c(C)c1	11µM*	4%	11µM*
Cc1ccc(NC(=O)CN2C(=O)C(c3ccccc3)=NC23CCCCC3)cc1C	?	.	-10%
O=C(COC(=O)CNC(=O)c1ccccc1F)NC1CC1	-6%	0%	20%
CC1(C(=O)NC2CCN(Cc3ccccc3)CC2)CCN1Cc1ccc(OC(F)(F)F)cc1 (stereo not given)	?	-3%	-15%
COc1ccccc1NC(=S)NC1CCCCCCCCCCC1	?	-5%	0.5µM*
C=CCn1c(C2CC2)n[nH]c1=S	19%	8%	-12%
SMILES	GLP-1R inv ag	GLP1R ag	GLP1R cytotox
CCOc1ccc(-c2c(C(=O)N/N=C/c3ccc(C)s3)nnn2-c2nonc2N)cc1	11µM*	-2%	-6%
CCc1ccc(C2=C(C)C(N3CCC(C(=O)NCCc4ccco4)CC3)=NS2(=O)=O)cc1	-8%	.	-9%
CCCCNC(=S)N1CCN(C(c2ccccc2)c2ccccc2)CC1	8.9µM*	9%	-2%
CO/N=C(\C(=O)N[C@@H]1C(=O)N2C(C(=O)[O-])=C(C[n+]3cccc4c3CCCC4)CS[C@H]12)c1csc(N)n1	.	-2%	.
CCN1CCC(N(Cc2ccc3c(c2)OCO3)C(=O)Nc2cc(Cl)ccc2C(=O)OC)CC1	-18%	.	?
CCc1ccc(S(=O)(=O)Nc2cccc(-c3ccc(N4CCCCC4)nn3)c2)s1	?	.	-23%
COc1ccc(NC(=O)c2sc3nc(C)c(C(=O)Nc4ccc(C)cc4C)c(-c4sccc4C)c3c2N)cc1	0%	.	2%
CCOC(=O)c1ccccc1NC(=O)COC(=O)CCC1CCCC1	4%	-2%	-18%
CN(C)C/C=C/C(O)(c1ccccc1)c1ccccc1	-25%	1%	-12%
CSc1ccccc1NC(=O)C1=COCCO1	22%	-2%	1%
C/C(=N\NC(=O)CCC(=O)NCc1ccccc1)c1ccco1	19%	-3%	2%
COc1ccc(/C=N/Nc2cc(C)nc(-n3nc(C)cc3C)n2)cc1	?	6%	0.79µM*
FC(F)(F)c1cccc(N2CCN(C(=S)NC3CCCC3)CC2)c1	7.9µM*	-2%	?
CSc1ccc(Cn2c(C)c(C(=O)NCc3ccc(Cl)c(Cl)c3)sc2=O)cc1	?	-4%	-3%
